Results reported in the supplement of paper PMC10849652.
Of roughly 7,900 targets only a part is listed; those with a hit were picked by preference. About 0.6% of all pairs of compound and target were hits. Unmarked numbers belong to inactive results.

Legend:
Assay in all cases: log2 fold change, soluble protein after heating vs DMSO (PISA); higher = thermal stabilisation; K562 cells, 10 uM, 30 min; active = over 0.2 and 3.5 SD of the protein, either way, in both replicates (recomputed)
[1] = compound: CC1=C(C=C(C=C1)NC(=O)C2=CC(=CC=C2)C(C)(C)C#N)NC3=CC4=C(C=C3)N=CN(C4=O)C
How it was run: (§1)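 Soluble protein was quantified by TMTpro 16plex LC-MS/MS after channel sums were equalised. It was obtained as the supernatant after 21,000xg for 90 min from pooled aliquots of K562 cells (2×10^6 cells/mL, 10 μM compound, 30 min) heated for 3 min across 48°C-58°C and extracted in PBS with 0.5% NP-40 at 4°C. Thermal stability values are relative to control samples and come from duplicates. They are given as log2 fold changes.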

[2] = compound: CC1=C(C=C(C=C1)NC(=O)C2=CC(=CC=C2)N(C)C)NC(=O)C3=CC=C(C=C3)O
How it was run: as §1

[3] = compound: CC1=CC=C(C=C1)SC2=C3C=C(SC3=CN=C2)C(=O)N
How it was run: as §1

[4] = compound: CC1=NC(=CC=C1)C2=C(N=C(N2)C(C)(C)C)C3=CC4=NC=CN=C4C=C3
How it was run: as §1

Nexturastat A = compound: CCCCN(Cc1ccc(C(=O)NO)cc1)C(=O)Nc1ccccc1 [Nexturastat A]
How it was run: as §1

vemurafenib = compound: CCCS(=O)(=O)Nc1ccc(F)c(C(=O)c2c[nH]c3ncc(-c4ccc(Cl)cc4)cc23)c1F [vemurafenib]
How it was run: as §1

[5] = compound: CCCS(=O)(=O)Nc1ccc(F)c(C(=O)c2c[nH]c3ncc(Cl)cc23)c1F
How it was run: as §1

[6] = compound: CCCc1cc(C)[nH]c(=O)c1CNC(=O)c1cc(-c2ccnc(N3CCN(C)CC3)c2)cc2c1cnn2C(C)C
How it was run: as §1

givinostat = compound: CCN(CC)Cc1ccc2cc(COC(=O)Nc3ccc(C(=O)NO)cc3)ccc2c1 [givinostat]
How it was run: as §1

barasertib = compound: CCN(CCCOc1ccc2c(Nc3cc(CC(=O)Nc4cccc(F)c4)[nH]n3)ncnc2c1)CCOP(=O)(O)O [barasertib]
How it was run: as §1

Chain of UniProt Q6IAN0 (Q6IAN0 whole entry, looked up): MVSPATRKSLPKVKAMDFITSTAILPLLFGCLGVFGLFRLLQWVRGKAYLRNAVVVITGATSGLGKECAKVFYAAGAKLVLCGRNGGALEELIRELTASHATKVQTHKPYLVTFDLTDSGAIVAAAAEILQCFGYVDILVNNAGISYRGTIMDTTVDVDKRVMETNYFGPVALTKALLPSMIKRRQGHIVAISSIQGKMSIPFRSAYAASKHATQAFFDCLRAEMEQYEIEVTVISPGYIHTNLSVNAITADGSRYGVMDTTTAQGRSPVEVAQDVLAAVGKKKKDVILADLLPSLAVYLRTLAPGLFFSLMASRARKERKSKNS
Chain of UniProt Q6UX04 (Q6UX04 whole entry, looked up): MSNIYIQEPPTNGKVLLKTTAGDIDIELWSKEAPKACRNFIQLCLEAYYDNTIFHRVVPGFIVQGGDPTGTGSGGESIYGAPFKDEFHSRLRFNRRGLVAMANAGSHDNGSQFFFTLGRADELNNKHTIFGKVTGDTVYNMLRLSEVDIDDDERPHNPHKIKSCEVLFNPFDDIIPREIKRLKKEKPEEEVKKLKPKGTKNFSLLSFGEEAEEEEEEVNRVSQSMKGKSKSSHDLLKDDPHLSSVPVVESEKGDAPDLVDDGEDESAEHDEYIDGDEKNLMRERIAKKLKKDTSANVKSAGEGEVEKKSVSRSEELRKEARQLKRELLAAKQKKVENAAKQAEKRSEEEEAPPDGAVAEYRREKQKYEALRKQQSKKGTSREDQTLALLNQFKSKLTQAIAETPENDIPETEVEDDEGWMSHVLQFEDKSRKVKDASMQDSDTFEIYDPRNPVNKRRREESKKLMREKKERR
Chain of UniProt P60842 (P60842 whole entry, looked up): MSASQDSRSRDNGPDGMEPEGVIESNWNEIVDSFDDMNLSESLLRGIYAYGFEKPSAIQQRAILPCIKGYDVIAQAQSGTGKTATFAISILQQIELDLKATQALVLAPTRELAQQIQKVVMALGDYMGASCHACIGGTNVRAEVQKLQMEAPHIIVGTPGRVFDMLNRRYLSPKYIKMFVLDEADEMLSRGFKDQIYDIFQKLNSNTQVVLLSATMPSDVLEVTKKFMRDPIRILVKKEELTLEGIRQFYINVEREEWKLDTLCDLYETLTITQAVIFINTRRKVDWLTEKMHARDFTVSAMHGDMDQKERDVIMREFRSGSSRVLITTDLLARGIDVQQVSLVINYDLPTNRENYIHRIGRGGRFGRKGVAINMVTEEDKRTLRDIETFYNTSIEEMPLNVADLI
Chain of UniProt Q8IX18 (Q8IX18 whole entry, looked up): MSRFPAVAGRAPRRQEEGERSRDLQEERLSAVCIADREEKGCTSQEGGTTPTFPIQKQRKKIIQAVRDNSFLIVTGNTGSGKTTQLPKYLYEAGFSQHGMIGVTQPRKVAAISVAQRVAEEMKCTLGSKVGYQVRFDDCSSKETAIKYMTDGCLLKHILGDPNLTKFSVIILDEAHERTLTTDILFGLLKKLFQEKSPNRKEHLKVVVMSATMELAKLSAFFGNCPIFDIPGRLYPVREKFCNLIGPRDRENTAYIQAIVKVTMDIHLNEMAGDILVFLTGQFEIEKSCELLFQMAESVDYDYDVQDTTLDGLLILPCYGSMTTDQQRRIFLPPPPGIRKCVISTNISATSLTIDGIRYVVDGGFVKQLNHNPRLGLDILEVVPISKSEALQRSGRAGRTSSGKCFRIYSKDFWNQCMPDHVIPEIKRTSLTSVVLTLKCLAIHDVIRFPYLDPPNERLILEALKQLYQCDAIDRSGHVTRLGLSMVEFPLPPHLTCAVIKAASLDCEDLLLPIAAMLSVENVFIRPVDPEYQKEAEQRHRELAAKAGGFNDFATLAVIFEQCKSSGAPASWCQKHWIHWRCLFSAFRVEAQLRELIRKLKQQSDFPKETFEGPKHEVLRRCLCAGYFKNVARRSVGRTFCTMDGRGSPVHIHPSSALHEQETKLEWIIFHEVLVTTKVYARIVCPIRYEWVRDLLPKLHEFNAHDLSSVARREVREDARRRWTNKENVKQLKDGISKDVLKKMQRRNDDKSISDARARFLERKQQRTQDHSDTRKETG
Chain of UniProt P98082 (P98082 whole entry, looked up): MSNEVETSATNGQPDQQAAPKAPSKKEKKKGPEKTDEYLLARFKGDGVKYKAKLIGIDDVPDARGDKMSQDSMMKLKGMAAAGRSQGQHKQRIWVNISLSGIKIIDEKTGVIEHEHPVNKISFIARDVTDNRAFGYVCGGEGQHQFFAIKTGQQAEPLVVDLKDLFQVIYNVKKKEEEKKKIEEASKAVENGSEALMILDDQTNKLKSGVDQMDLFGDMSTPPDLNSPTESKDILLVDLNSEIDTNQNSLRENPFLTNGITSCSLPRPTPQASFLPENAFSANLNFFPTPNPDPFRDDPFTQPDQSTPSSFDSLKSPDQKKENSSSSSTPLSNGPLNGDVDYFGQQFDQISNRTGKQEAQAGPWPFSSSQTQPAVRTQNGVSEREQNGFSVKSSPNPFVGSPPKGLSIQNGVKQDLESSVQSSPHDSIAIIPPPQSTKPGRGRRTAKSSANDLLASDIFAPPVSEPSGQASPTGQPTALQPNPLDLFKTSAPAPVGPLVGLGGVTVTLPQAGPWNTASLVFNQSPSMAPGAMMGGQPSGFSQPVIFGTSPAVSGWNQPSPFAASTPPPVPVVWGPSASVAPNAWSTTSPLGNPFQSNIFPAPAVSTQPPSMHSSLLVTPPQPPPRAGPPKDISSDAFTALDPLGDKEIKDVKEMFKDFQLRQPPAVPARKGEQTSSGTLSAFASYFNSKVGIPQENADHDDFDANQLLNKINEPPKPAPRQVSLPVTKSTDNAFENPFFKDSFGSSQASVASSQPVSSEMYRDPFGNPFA
Chain of UniProt Q96A65 (Q96A65 whole entry, looked up): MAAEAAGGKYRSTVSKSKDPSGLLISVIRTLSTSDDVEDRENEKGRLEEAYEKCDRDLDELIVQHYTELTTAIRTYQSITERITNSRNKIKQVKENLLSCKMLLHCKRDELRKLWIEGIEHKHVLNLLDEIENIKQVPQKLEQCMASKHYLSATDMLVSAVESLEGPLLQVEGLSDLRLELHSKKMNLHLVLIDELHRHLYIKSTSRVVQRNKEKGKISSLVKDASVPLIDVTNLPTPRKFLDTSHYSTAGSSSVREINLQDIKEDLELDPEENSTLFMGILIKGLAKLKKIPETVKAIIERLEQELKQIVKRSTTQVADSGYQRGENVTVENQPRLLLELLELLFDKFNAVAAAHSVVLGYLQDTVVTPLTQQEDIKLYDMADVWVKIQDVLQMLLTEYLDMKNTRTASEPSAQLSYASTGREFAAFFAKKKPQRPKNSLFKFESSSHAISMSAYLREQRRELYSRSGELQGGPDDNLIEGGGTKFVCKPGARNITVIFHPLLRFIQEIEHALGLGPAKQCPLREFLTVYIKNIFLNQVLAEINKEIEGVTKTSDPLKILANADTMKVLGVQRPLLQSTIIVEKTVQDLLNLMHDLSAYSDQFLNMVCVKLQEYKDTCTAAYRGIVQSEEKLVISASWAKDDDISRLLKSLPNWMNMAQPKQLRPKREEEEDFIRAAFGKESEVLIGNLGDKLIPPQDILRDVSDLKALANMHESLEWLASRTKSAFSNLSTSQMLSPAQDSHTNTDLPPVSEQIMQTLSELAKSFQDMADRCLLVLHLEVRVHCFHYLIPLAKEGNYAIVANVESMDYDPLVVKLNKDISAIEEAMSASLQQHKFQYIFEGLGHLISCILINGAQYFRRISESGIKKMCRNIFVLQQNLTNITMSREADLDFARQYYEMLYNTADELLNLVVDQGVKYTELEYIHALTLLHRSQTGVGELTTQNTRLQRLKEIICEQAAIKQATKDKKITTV
Chain of UniProt Q9UPT5 (Q9UPT5 whole entry, looked up): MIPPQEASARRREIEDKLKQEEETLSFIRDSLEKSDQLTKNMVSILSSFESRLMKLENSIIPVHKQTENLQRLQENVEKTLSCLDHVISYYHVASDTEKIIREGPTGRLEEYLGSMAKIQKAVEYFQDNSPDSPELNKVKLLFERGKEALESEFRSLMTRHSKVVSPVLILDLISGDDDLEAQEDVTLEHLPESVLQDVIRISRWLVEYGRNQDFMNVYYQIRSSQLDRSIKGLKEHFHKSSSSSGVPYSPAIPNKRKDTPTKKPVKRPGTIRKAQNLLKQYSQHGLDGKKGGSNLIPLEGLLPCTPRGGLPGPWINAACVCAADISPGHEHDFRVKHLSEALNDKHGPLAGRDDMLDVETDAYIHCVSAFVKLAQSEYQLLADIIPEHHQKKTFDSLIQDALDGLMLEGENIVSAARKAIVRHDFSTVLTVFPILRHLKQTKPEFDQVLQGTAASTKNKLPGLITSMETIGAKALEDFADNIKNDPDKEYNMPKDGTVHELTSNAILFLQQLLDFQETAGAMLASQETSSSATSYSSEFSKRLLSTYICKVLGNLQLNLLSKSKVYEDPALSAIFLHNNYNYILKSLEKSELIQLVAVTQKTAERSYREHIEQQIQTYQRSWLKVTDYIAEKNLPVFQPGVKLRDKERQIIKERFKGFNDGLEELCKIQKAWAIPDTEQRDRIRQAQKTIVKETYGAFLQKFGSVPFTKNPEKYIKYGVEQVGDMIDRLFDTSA
Chain of UniProt Q9NX74 (Q9NX74 whole entry, looked up): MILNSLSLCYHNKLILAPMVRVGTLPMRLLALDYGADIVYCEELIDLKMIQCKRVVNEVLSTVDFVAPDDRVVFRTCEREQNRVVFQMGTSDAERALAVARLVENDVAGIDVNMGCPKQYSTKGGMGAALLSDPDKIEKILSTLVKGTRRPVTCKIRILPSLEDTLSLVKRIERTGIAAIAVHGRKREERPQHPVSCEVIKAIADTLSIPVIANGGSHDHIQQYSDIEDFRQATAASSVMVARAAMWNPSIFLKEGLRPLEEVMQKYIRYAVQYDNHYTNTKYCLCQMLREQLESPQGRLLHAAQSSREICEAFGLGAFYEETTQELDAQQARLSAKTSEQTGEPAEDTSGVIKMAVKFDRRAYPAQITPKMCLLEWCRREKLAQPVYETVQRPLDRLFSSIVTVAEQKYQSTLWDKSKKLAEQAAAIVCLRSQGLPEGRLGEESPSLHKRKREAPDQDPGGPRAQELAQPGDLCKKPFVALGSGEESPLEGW

| Target | log2 fold change [1] | log2 fold change [2] | log2 fold change [3] | log2 fold change [4] | log2 fold change (Nexturastat A) | log2 fold change (vemurafenib) | log2 fold change [5] | log2 fold change [6] | log2 fold change (givinostat) | log2 fold change (barasertib) |
| --- | --- | --- | --- | --- | --- | --- | --- | --- | --- | --- |
| DDOST (UniProt P39656) | 0.03 | -0.013 | -0.031 | 0.016 | -0.01 | 0.003 | -0.006 | -0.001 | 0.006 | 0.008 |
| DSN1 (UniProt Q9H410) | -0.02 | -0.096 | -0.003 | 0.021 | 0.051 | 0.133 | 0.022 | 0.004 | 0.053 | 0.075 |
| DLD (UniProt P09622) | -0.045 | 0.025 | 0.008 | 0.013 | -0.058 | -0.021 | -0.01 | 0.029 | -0.06 | 0 |
| DUS2 (UniProt Q9NX74) | -0.028 | -0.022 | -0.022 | 0.04 | -0.015 | -0.004 | 0.099 | 0.039 | 0.062 | -0.062 |
| EXOC4 (UniProt Q96A65) | -0.021 | 0.029 | 0.021 | 0.001 | 0.209 | -0.003 | 0.098 | 0.01 | 0.133 | 0.139 |
| DHRS3 (UniProt O75911) | 0.075 | -0.037 | 0.019 | 0.027 | -0.037 | -0.078 | -0.04 | -0.035 | -0.051 | -0.048 |
| DBNL isoform 3 (UniProt Q9UJU6) | -0.051 | -0.019 | 0.011 | 0.113 | -0.082 | 0.07 | 0.1 | -0.006 | 0.036 | 0.045 |
| DTWD2 (UniProt Q8NBA8) | 0.019 | -0.025 | 0.197 | -0.048 | 0.009 | -0.079 | 0.043 | -0.006 | -0.139 | 0.056 |
| ERCC6 (UniProt Q03468) | -0.127 | -0.038 | 0.005 | -0.038 | -0.126 | 0.064 | 0.074 | -0.017 | 0.071 | 0.065 |
| DCAF13 (UniProt Q9NV06) | -0.038 | 0.007 | -0.123 | -0.067 | 0.205 | -0.117 | -0.062 | 0.089 | 0.017 | -0.084 |
| CTNNB1 (UniProt P35222) | -0.118 | -0.018 | 0.09 | -0.028 | 0.172 | -0.22 | -0.002 | -0.134 | 0.129 | 0.04 |
| DDX39A (UniProt O00148) | -0.018 | -0.016 | 0.02 | 0.027 | 0.015 | 0.004 | 0.017 | 0.074 | 0.076 | 0.035 |
| EIF4A1 (UniProt P60842) | 0.106 | -0.017 | 0.061 | 0.049 | -0.115 | 0.055 | 0.089 | 0.151 | 0.06 | 0.026 |
| CUX1 isoform 2 (UniProt Q13948) | -0.07 | 0.007 | -0.003 | -0.031 | 0.051 | 0.074 | 0.077 | -0.011 | -0.049 | 0.038 |
| DIP2A (UniProt Q14689) | 0.032 | -0.013 | -0.007 | 0.07 | -0.119 | 0.05 | -0.009 | 0.336 | -0.05 | 0.118 |
| EIF4E2 (UniProt O60573) | -0.089 | -0.006 | 0.061 | 0.089 | 0.097 | 0.126 | 0.069 | 0 | 0.031 | 0.083 |
| DCP2 (UniProt Q8IU60) | -0.134 | -0.006 | 0.016 | -0.089 | 0.174 | 0.064 | 0.055 |  |  |  |
| CTSL (UniProt P07711) | -0.083 | 0.014 | -0.049 | 0.013 | 0.085 | -0.023 | -0.05 | 0.033 | 0.121 | 0.092 |
| EDC3 (UniProt Q96F86) | -0.046 | 0.085 | 0.021 | 0.037 | 0.088 | 0.046 | 0.008 | 0.1 | 0.049 | 0.055 |
| EXOC7 (UniProt Q9UPT5) | -0.116 | -0.057 | -0.014 | -0.05 | 0.065 | 0.032 | 0.07 | 0.079 | 0.09 | 0.036 |
| DHRS7B (UniProt Q6IAN0) | -0.008 | -0.066 | -0.049 | -0.001 | 0.003 | 0.066 | 0.06 | 0.04 | -0.029 | -0.004 |
| DCUN1D1 (UniProt Q96GG9) | -0.027 | -0.077 | 0.022 | 0.078 | 0.018 | 0.008 | 0.05 | -0.028 | -0.018 | 0.013 |
| DHX40 (UniProt Q8IX18) | 0.105 | -0.047 | 0.02 | -0.027 | 0.12 | 0 | 0.043 | 0.025 | 0.087 | -0.002 |
| DOHH (UniProt Q9BU89) | 0.083 | -0.069 | 0.084 | -0.091 | -0.144 | 0.001 | -0.059 | -0.063 | -0.068 | -0.274 |
| ERLIN2 (UniProt O94905) | -0.045 | -0.024 | 0.009 | -0.037 | 0.104 | -0.062 | 0.008 | 0.12 | 0.038 | -0.003 |
| FAM117A (UniProt Q9C073) | 0.036 | 0.013 | -0.007 | -0.034 | 0.004 | -0.023 | -0.004 | -0.001 | 0.109 | 0.053 |
| CWC27 (UniProt Q6UX04) | -0.001 | -0.035 | 0.002 | 0.021 | -0.029 | 0.128 | 0.112 | 0.009 | 0.082 | 0.073 |
| DAB2 (UniProt P98082) | 0.016 | 0.015 | -0.03 | -0.046 | 0.058 | -0.033 | 0.064 | 0.036 | 0.109 | 0.072 |
| FADS3 (UniProt Q9Y5Q0) | 0.031 | -0.002 | -0.012 | 0.031 | -0.096 | 0.01 | 0.026 | -0.069 | -0.108 | 0.042 |
| FAM3A (UniProt P98173) | -0.022 | 0.012 | -0.005 | 0.003 | -0.304 (active) | 0.015 | 0.013 | -0.031 | -0.001 | 0.014 |
